Test results published in the supplement of paper PMC6658780.
Where a name gives a salt, the structure may show the parent alone. ± gives the standard deviation of the averaged measurements.

tested on: Escherichia coli ATCC BAA-2469; assay: percent growth inhibition of drug alone vs DMSO control; higher = more growth inhibition; details: antibiotic (0.125x MIC): none (0.1% DMSO); 7 µM
Method: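 Prestwick drugs tested at 20 uM and 7 uM with an antibiotic at 0.125x MIC (16 mg/L when MIC >128 mg/L) against E. coli ATCC BAA-2469 (NDM-1) in CAMHB, 384-well plates, duplicate runs. Percent growth inhibition was computed from OD600 (24 h minus 0 h) relative to DMSO wells. Drug + DMSO-only wells are also given. […]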

Compound | percent growth inhibition of drug alone [%]
C#C[C@]1(O)CC[C@H]2[C@@H]3CCC4=C(CCC(=O)C4)[C@H]3CC[C@@]21C [Norethynodrel] | 0.455 ± 0.56
Nc1nc(F)nc2c1ncn2[C@@H]1O[C@H](CO)[C@@H](O)[C@@H]1O [Fludarabine] | 23 ± 20
CC1=C(/C=C/C(C)=C/C=C/C(C)=C\C(=O)O)C(C)(C)CCC1 [Isotretinoin] | 1.08 ± 2.4
Oc1c(Cl)cc(Cl)c2cccnc12 [Chloroxine] | 13.1 ± 9.1
Oc1c(Cl)cc(Cl)c(Cl)c1Cc1c(O)c(Cl)cc(Cl)c1Cl [Hexachlorophene] | 9.96 ± 8.8
O=C1NCCN1c1ncc([N+](=O)[O-])s1 [Niridazole] | 19.9 ± 7.6
CCCCC(CC)CNC(=N)NC(=N)NCCCCCCNC(=N)NC(=N)NCC(CC)CCCC (configuration not stated) [Alexidine dihydrochloride] | 102 ± 2
Nc1ccn([C@@H]2O[C@H](CO)[C@@H](O)C2(F)F)c(=O)n1 [Gemcitabine] | 15.3 ± 12
Cc1c(N(C)C)c(=O)n(-c2ccccc2)n1C [Amidopyrine] | 0.00227 ± 1.1
Cc1cc(N)c2ccccc2[n+]1CCCCCCCCCC[n+]1c(C)cc(N)c2ccccc21 [Dequalinium dichloride] | 2.01 ± 0.53
C[C@H]1[C@H](NC(=O)/C(=N\OC(C)(C)C(=O)O)c2csc(N)n2)C(=O)N1S(=O)(=O)O [Aztreonam] | 13.2 ± 14

same assay, conditions: antibiotic (0.125x MIC): none (0.1% DMSO); 20 µM

Compound | percent growth inhibition of drug alone [%]
C#C[C@]1(O)CC[C@H]2[C@@H]3CCC4=C(CCC(=O)C4)[C@H]3CC[C@@]21C [Norethynodrel] | 5.02 ± 3.1
Nc1nc(F)nc2c1ncn2[C@@H]1O[C@H](CO)[C@@H](O)[C@@H]1O [Fludarabine] | 59.1 ± 4.9
CC1=C(/C=C/C(C)=C/C=C/C(C)=C\C(=O)O)C(C)(C)CCC1 [Isotretinoin] | 3.78 ± 1.7
CN(C)c1ccc(O)c2c1C[C@H]1C[C@H]3[C@H](N(C)C)C(O)=C(C(N)=O)C(=O)[C@@]3(O)C(O)=C1C2=O [Minocycline hydrochloride] | 110 ± 14
Oc1c(Cl)cc(Cl)c2cccnc12 [Chloroxine] | 102 ± 8
CCCCC(CC)CNC(=N)NC(=N)NCCCCCCNC(=N)NC(=N)NCC(CC)CCCC (configuration not stated) [Alexidine dihydrochloride] | 112 ± 12
O=C1OCCN1/N=C/c1ccc([N+](=O)[O-])o1 [Furazolidone] | 115 ± 13
Nc1ccn([C@@H]2O[C@H](CO)[C@@H](O)C2(F)F)c(=O)n1 [Gemcitabine] | 28.3 ± 14
Cc1c(N(C)C)c(=O)n(-c2ccccc2)n1C [Amidopyrine] | -1.02 ± 2.5
Cc1cc(N)c2ccccc2[n+]1CCCCCCCCCC[n+]1c(C)cc(N)c2ccccc21 [Dequalinium dichloride] | 12.5 ± 11
Nc1ncn(C2OC(CO)C(O)C2O)c(=O)n1 (configuration not stated) [Azacytidine-5] | 111 ± 10
